High-throughput results: PubChem BioAssay, National Center for Advancing Translational Sciences (NCATS)
FEN1 inh – human FEN1 inhibition; Recombinant FEN1 flap cleavage, fluorescence, 15 min; 390,000 compounds, 0.35% hits; AID 588795; Potency, µM (highest dose often 114 µM), hits mostly inhibitors; further: nearly all actives have a fitted effect of over 65% in size
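Recombinant FEN1 (10 nM) was preincubated with pin-transferred compounds for 15 min at room temperature, then flap DNA substrate (50 nM final) was added. Plates were read at 0 and 15 min, and normalized concentration–response data were fitted to a four-parameter Hill equation.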
Pol iota inh – inhibitors of human DNA polymerase iota; Potency, µM (titrated, usually from 115 µM), most hits filed as inhibitors; Q9UNA4; Pol iota fluorescent replication assay, 10 min; 390,000 compounds, 1% hits
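Fluorescent replication assay read twice, at 0 min and 10 min after adding 50 nM (final) substrate. Enzyme (10 nM) and compounds were first incubated 15 min at room temperature; enzyme-free buffer wells were negative controls.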
POLH inh – blocks human DNA polymerase eta activity; Potency, µM (doses to about 114 µM), hits mostly inhibitors; AID 588591; recombinant Pol eta, fluorescent DNA replication assay; 390,000 compounds, 1.2% hits; Q9Y253
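Pol eta (10 nM) was preincubated with compounds for 15 min at room temperature, after which fluorescent replication substrate (50 nM final) was added to start the reaction. Fluorescence was read kinetically at 0 and 10 min.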
Pol beta inh-1 – blocks human DNA polymerase beta activity | P06746 | 340,000 compounds, 1.3% hits | Pol beta primer extension/strand displacement, fluorescence kinetic | Potency, µM (series often up to 114 µM), hits mostly inhibitors
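Human Pol beta at 10 nM; strand-displacement substrate 50 nM final. Compound exposure 15 min at room temperature before start, reaction 10 min at room temperature.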
POLK inh – blocks human DNA polymerase kappa activity; 400,000 compounds, 0.53% hits; Q9UBT6; Potency, µM (doses to about 107 µM), usual class: inhibitors; AID 588579; purified Pol kappa, fluorescent DNA synthesis assay, 10 min
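Here, compound and 10 nM enzyme are combined for 15 min at room temperature; adding 50 nM substrate (final) starts DNA synthesis, tracked by fluorescence at 0 and 10 min against buffer-only wells.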
WRN inhibitor – inhibitors of human WRN helicase; AID 651768; 360,000 compounds, 0.46% hits; WRN helicase unwinding, fluorescent forked duplex, kinetic; Potency, µM (doses to about 114 µM), most hits filed as inhibitors; further: nearly all actives have a fitted effect of over 55% in size
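Enzyme (20 nM final) and test compound sit together 15 min at room temperature before substrate addition. Substrate is a single-forked duplex oligonucleotide (100 nM) labelled with fluorophore and quencher, with 2 mM ATP; helicase unwinding raises red fluorescence, read kinetically.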
Pol beta inh-2 – Inhibitors of human DNA polymerase beta, hit validation; shares compounds with Pol beta inh-1; Potency, µM, actives largely listed as inhibitors; 250 compounds, 87% hits; AID 540280; Pol beta primer extension/strand displacement, fluorescence kinetic; calls by dose curve
Klenow counter – Klenow polymerase inhibition, pol beta selectivity check. shares compounds with Pol beta inh-1. Klenow exo- polymerase counter-screen, fluorescent DNA substrate. activity change, negative = inhibition, % at 57.1 µM. 250 tested, under 10 active
HIV RT inh – counter-screen for DNA polymerase beta inhibitors: HIV-1 RT inhibition; shares compounds with Pol beta inh-1; HIV-1 RT polymerase activity, counter-screen; activity % (negative = inhibition, positive = activation), % at 57.1 µM; 250 tested, under 10 active
BAZ2B inh – inhibits human BAZ2B bromodomain, hit validation. 25 compounds, 100% hits. Potency, µM, usual class: inhibitors. AlphaScreen BAZ2B / biotin-H3K14Ac peptide displacement. shares compounds with POLK inh; calls by dose curve
BAZ2B bead ctr – AlphaScreen signal interference, BAZ2B hit counter-screen; shares compounds with POLK inh; AlphaScreen biotin-His6 peptide bead counterscreen, signal decrease; Potency, µM (top dose mostly 57.1 µM), hits mostly inhibitors; 25 tested, under 10 active; AID 588859;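 active means clear concentration-dependent signal drop in the bead assay lacking the target, so a primary-screen artifact; inconclusive means weak, partial or single-dose response; inactive means no response, so a real primary hit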
PGK validate – blocks T. brucei phosphoglycerate kinase; shares compounds with POLK inh; 500 compounds, 79% hits; Potency, µM (top dose mostly 57.5 µM), hits mostly inhibitors; TbPGK coupled GAPDH assay, Kinase-Glo luminescence; further: nearly all actives have a fitted effect of over 65% in size
A number is an active result; 0 = inactive; ? = inconclusive; - = not tested or not shown; [ ] = another dose, or the depositor's remark. A selection: hits, their analogues and other compounds. The true share with any hit is near 2.4%. Unless noted, the call rests on the fitted dose curve; in most records, active means well fitted curve in the direction sought with a large enough effect; inconclusive means small, poorly fitted or top-dose-only effect, or another doubt; inactive means no such curve, though single readings can be large; an effect the other way counts as inactive or inconclusive.

SMILES | FEN1 inh | Pol iota inh | POLH inh | Pol beta inh-1 | POLK inh | WRN inhibitor | others
O=C1NC(=O)N(c2ccccc2)C(=O)/C1=C/c1coc2ccc(O)cc2c1=O | 0 | 22µM | ? | 0 | ? | ?
COCCNC(=O)Cn1cc(/C=C2\C(=O)NC(=O)N(c3cccc(C)c3C)C2=O)c2ccccc21 | 0 | 0 | 0 | 0 | 0 | ?
CC(CN)CC(=O)O (stereo not given) | - | - | - | - | 0[19.4 µM] | -
CCN(CC)P(=O)(NC(=O)C(Cl)(Cl)Cl)N(CC)CC.[Cl-].[Cl-].[Cl-].[Nd+3] | ? | ? | ? | ? | 79µM | ? | PGK validate=?
COC(=O)C[C@@](O)(CCC(C)(C)O)C(=O)O[C@@H]1C(OC)=C[C@]23CCCN2CCc2cc4c(cc2[C@@H]13)OCO4 | - | - | - | - | 0 | -
COc1ccc(N2C(=O)NC(=O)/C(=C\c3cn(CC(=O)N4CCOCC4)c4ccccc34)C2=O)c(OC)c1 | ? | 13µM | 0 | 0 | 0 | 0
COc1ccc(CNC(=O)c2ccc(C(C)C)cc2)cc1 | 0 | 0 | 0 | 0 | 0 | 0
C[C@]12CCC3C(CC[C@]4(O)C[C@@H](O)CC[C@]34C=O)[C@@]1(O)CC[C@@H]2C1=CC(=O)OC1 (stereo not given in full) | - | - | - | - | 0[19.4 µM] | -
O=C(O)c1[nH]n(-c2ccc(S(=O)(=O)O)cc2)c(=O)c1N=Nc1ccc(S(=O)(=O)O)cc1 | 0 | ? | - | - | 0 | -
Oc1cc2c(cc1O)[C@H]1c3ccccc3CN[C@H]1CC2 | - | - | - | - | 0[19.4 µM] | -
O=c1cc(OCc2ccccc2)cc[nH]1 | 0 | 0 | 0 | - | 0 | 0 | BAZ2B inh=2.2;BAZ2B bead ctr=10µM
CCN(CC)C(=O)c1ccc2c(c1)C1C=CCC1C(C(=O)O)N2 (stereo not given) | ? | 13µM | 4µM | 35µM | ? | 45µM | PGK validate=?
Cc1ccnc(-n2c(C)cc(C=C3C(=O)N(C)C(=S)N(C)C3=O)c2C)c1 | 0 | ? | 0 | 0 | 0 | ?
C=C(C)C(=O)Nc1cccc(C2=NOC3(C2)C[C@H](C(N)=O)N(C(=O)CC)C3)c1 (stereo not given in full) | 0 | ? | 11µM | 3.5µM | 79µM | 0 | Pol beta inh-2=8.9;Klenow counter=0;HIV RT inh=0;BAZ2B inh=7.1;BAZ2B bead ctr=0
CN1C(=O)C(Cc2ccc(OCc3ccccc3)cc2)C(=O)N(C)C1=O | 0 | 0 | 0 | 0 | 0 | 0
CN(C)[C@@H]1C(=O)C(C(N)=O)=C(O)[C@]2(O)C(=O)C3=C(O)c4c(O)cccc4[C@@](C)(O)[C@H]3[C@H](O)[C@@H]12 | - | - | - | - | 4.7µM | -
CN1C(=O)NC(=O)/C(=C\c2ccc([N+](=O)[O-])o2)C1=O | 16µM | 2.5µM | 2.2µM | 100µM | 14µM | 25µM | PGK validate=1.8µM
O=c1[nH]c(=O)n(-c2cccc(F)c2)c(O)c1/C=C1\C=Nc2ccccc21 | 0 | 14µM | 0 | 0 | 0 | 0
Cc1cc(C)cc(Oc2nc3ccccn3c(=O)c2/C=C(\C#N)c2nc3ccccc3s2)c1 | 0 | 0 | ? | ? | 0 | -
COc1ccc(CNC(=O)C2CCN(c3nc(OC)nc(OC)n3)CC2)cc1 | 0 | 89µM | 0 | 0 | 0 | 0
COC(=O)C1=Nc2ccccc2/C1=C\c1c(O)n(-c2ccc(Br)cc2)c(=O)[nH]c1=O | 0 | 0 | 35µM | ? | 0 | 50µM
